# In PubChem BioAssay AID624351 (Southern Research Specialized Biocontainment Screening …, 2012):
# Out of some 2,400 compounds screened, about 1,400 (58%) were called active.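 How the source made its calls: active means inhibition of 30% or more at any tested dose; inconclusive means primary hits over the limit that were never retested; inactive means the rest.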 So high a share suggests a set chosen from earlier hits. The list shows a part of the results.
# Test: ADP Hunter readout inhibition without MgcRacGAP – biochemical, coupled enzyme counter-screen, artefact control for MgcRacGAP inhibitor project, dose response (AID 624351);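 further: signal is the ADP detection kit reading of free GDP without any GAP enzyme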
# Settings: fluorescence, no MgcRacGAP; series mostly up to 80 µM
row,SMILES,IC50
1,Nc1ccc2c(c1)Cc1cc(N)c(Cl)cc1-2,8.61 µM (active)
2,O=C(N/N=C/c1ccc(O)cc1)NC12CC3CC(CC(C3)C1)C2,53 µM (active)
3,CC(=O)Nc1ccc(S(=O)(=O)Nc2nc3ccccc3nc2Nc2ccc(C(=O)O)c(O)c2)cc1,inactive
4,COc1cccc(CN2CCC(C(=O)N3CCC(C)CC3)CC2)c1,inactive
5,CCN(CC)CCOc1ccc2c(c1)C(=NNC(=O)c1ccccn1)c1cc(OCCN(CC)CC)ccc1-2,inactive
6,COc1cc(/C=N/Nc2nc3ccccc3[nH]2)ccc1O,17.9 µM (active)
7,Nc1ccc2nc(C3CCCCC3)[nH]c2c1,71.9 µM (active)
8,CCCc1c(C)[nH]c2ccc(C(=O)O)cc2c1=S,inactive
9,CN1CC(=O)N(CC(=O)Nc2ccc(N(C)C)cc2)c2ccccc2C1=O,58.4 µM (active)
10,COc1cc(/C=C/C(=O)OCC(=O)Nc2c(C)n(C)n(-c3ccccc3)c2=O)ccc1O,53.6 µM (active)
11,COc1ccc(CNC(=O)CN(C)Cc2ccc(C(C)(C)C)cc2)cc1,inactive
12,CCc1nc(Nc2ccc(N3CCN(C(C)=O)CC3)cc2)c2oc3ccccc3c2n1,40.2 µM (active)
13,OC1CNc2c(ccc3ccccc23)C1 (stereo not given),16.5 µM (active)
14,Cc1ccc(OCCN2CCN(C)CC2)c([N+](=O)[O-])c1,inactive
15,O=C(O)CCCNC(=O)/C=C/c1ccco1,inactive
16,Cc1c(NC(=S)N/N=C/c2ccc(O)cc2)c(=O)n(-c2ccccc2)n1C,68.4 µM (active)
17,O=C1NC2c3c(I)sc(I)c3C(=O)C2O1 (stereo not given),inactive
18,Nc1ccc2c(c1)Nc1ccccc1CC2,37.8 µM (active)
19,Cc1ccc(CNc2ccc(N3CCOCC3)cc2)s1,11.7 µM (active)
20,Oc1ccc(NC(=S)N=Nc2c(O)[nH]c3ccccc23)cc1,27.5 µM (active)
21,CCCCOc1ccc(NC(=O)CN2CCN(CC)CC2)cc1,inactive
22,COc1cc(/C=C/C=C2/CC/C(=C/C=C/c3ccc(O)c(OC)c3)C2=O)ccc1O,inactive
23,COc1ccc(Nc2ccc3ccccc3c2)cc1,66.9 µM (active)
24,CCOC(=O)C1CCCN(C(=S)Nc2ccc(Nc3ccccc3)cc2)C1 (stereo not given),55.1 µM (active)

row,SMILES,IC50
1,O=C1CC(c2ccccc2)CC(O)=C1C=Nc1ccc(O)cc1 (stereo not given),28.9 µM (active)
2,O=C(Nc1ccccc1)C1=C(c2ccccc2)S(=O)(=O)CCS1(=O)=O,inactive
3,Cc1cc(-c2n[nH]c(=S)n2/N=C/c2ccc(Br)s2)n[nH]1,80.5 µM (active)
4,CCOc1cc(/C=C(\C#N)c2[nH]nc(N)c2C#N)ccc1O,45.7 µM (active)
5,O=C1/C(=C/c2ccc(O)c(O)c2)Oc2cc(O)ccc21,28.2 µM (active)
6,CC(C)(c1ccccc1)c1ccc(OCC(O)CNC2CCN(Cc3ccccc3)CC2)cc1 (stereo not given),inactive
7,COc1ccc(-n2cnc(=S)[nH]c2=S)cc1,inactive
8,COC(=O)C1C(O)=C(C=Nc2ccc(N)cc2)C(=O)CC1(C)C (stereo not given),57.5 µM (active)
9,CCN(CC)c1ccc(/C=N/N2CCOCC2)c(O)c1,63.7 µM (active)
10,Cc1ccnc(Nc2nc(-c3ccc(O)c(O)c3)cs2)c1,61 µM (active)
11,CC(C)(C)N(NS(=O)(=O)c1ccc(F)cc1)c1ccccc1,inactive
12,NCC[C@H](O)C(=O)N[C@@H]1C[C@H](N)[C@@H](O[C@H]2O[C@H](CN)[C@@H](O)[C@H](O)[C@H]2O)[C@H](O)[C@H]1O[C@H]1O[C@H](CO)[C@@H](O)[C@H](N)[C@H]1O,inactive
13,COc1cc(/C=N/n2c(C)nc3ccccc3c2=O)ccc1O,43.1 µM (active)
14,CC(=O)C1=C(O)C(=O)N(c2ccc(O)cc2)C1c1ccccc1[N+](=O)[O-] (stereo not given),inactive
15,O=C(O)c1ccc2c(c1)C(=O)/C(=C\c1ccco1)C2=O,inactive
16,O=C(/C(=C/c1ccccc1)n1cncn1)c1ccc(Cl)cc1Cl,inactive
17,CCC(=O)Nc1ccc(Nc2ccccc2)cc1,55.9 µM (active)
18,Nc1nc(Sc2ccc([N+](=O)[O-])c3nonc23)c2[nH]cnc2n1,inactive
19,Nc1ccc(N2CCCCC2)c(Cl)c1,37.9 µM (active)
20,CCOc1cc(/C=C/c2cccc[n+]2C)ccc1O,27.2 µM (active)
21,Cc1cc(C)c(OCCCCN2CCC(C)CC2)c(Br)c1,inactive
22,CC(Oc1ccc(Cl)cc1Cl)C(=O)Nc1ccc(O)cc1 (stereo not given),46.9 µM (active)
23,CN(C)c1ccc(Sc2ccc3nc(N)nc(N)c3c2)cc1,53.7 µM (active)
24,CCOC(=O)C1=C(O)/C(=C\c2ccc(O)c(OCC)c2)N=C1C,52.3 µM (active)

row,SMILES,IC50
1,CCOC(=O)C1Nc2ccc(C(=O)O)cc2C2C=CCC12 (stereo not given),inactive
2,O=c1/c(=C/c2ccc(O)cc2)sc2n1CCCN=2,21.7 µM (active)
3,CCN(c1ccccc1)S(=O)(=O)c1ccc(N2CCN(c3ccc(O)cc3)CC2)nc1,53.5 µM (active)
4,CC1=C(C)CS(=O)N(S(=O)(=O)c2ccc(Cl)cc2)C1 (stereo not given),inactive
5,O=C(COc1ccccc1[N+](=O)[O-])N/N=C/c1ccc(O)cc1,70.9 µM (active)
6,COCCn1c(=S)[nH]c2sc3c(c2c1=O)CCCC3,34.3 µM (active)
7,COc1cc(/C=N/N(C)c2ccccc2)cc(Cl)c1O,37.7 µM (active)
8,O=C(c1ccccc1)N1CCN(C2CCCCC2)CC1,inactive
9,Oc1ccc2ccc(Cl)cc2c1,53.9 µM (active)
10,OCC1CCCN(C(=S)Nc2ccc(Nc3ccccc3)cc2)C1 (stereo not given),41.7 µM (active)
11,COc1cc(/C=C/C(=O)OCC(=O)N2CCC(Cc3ccccc3)CC2)ccc1O,49.4 µM (active)
12,Cc1cc(C)c(C#N)c(SCS(=O)Cc2ccc(Cl)cc2)n1 (stereo not given),inactive
13,CCn1c(-c2ccccc2)csc1=Nc1ccc(O)cc1,35.8 µM (active)
14,C#CCOCCOCCOCCNc1nc(N2CCN(C(=O)[C@H](CCCCN)n3cc([C@@H](N)C(C)CC)nn3)CC2)nc(N2CCN(C(=O)[C@H](CCCCN)n3cc([C@@H](N)CC(C)C)nn3)CC2)n1 (stereo not given in full),inactive
15,COc1ccc(N2CCN(C(=O)CCCn3c(=O)c4cccn4c4cccnc43)CC2)cc1,inactive
16,NC(=NCCCCCCN=C(N)/N=C(\N)Nc1ccc(Cl)cc1)/N=C(\N)Nc1ccc(Cl)cc1,inactive
17,CCN(CC)Cc1cc(Nc2c3ccccc3nc3c4ccccc4n(C)c23)cc(CN(CC)CC)c1O,20.9 µM (active)
18,COc1ccc(/C=N/n2c(-c3n[nH]c4c3CCC4)n[nH]c2=S)cc1OC,61.5 µM (active)
19,COc1ccc(/C=C2\C(=O)NC(=O)c3ccccc32)cc1OC,inactive
20,COC(=O)c1[nH]c2cc(OC)c(OC)cc2c1NC(=O)Oc1ccccc1,19.5 µM (active)
21,N#Cc1c(Nc2ccc(Cl)cc2)s[nH]c1=O,inactive
22,CC(=O)Nc1n[nH]c(=S)s1,48.7 µM (active)
